From the OligoGym collection

Biological target: LIG4
Test: pooled miR-30 sensor sort-seq; sequence = guide strand
Conditions: shRNA
Note: reference of the scale not given here.

Row | Sequence | sensor-assay potency score (higher = more potent)
1 | TAAAAGGTCGTTTACTTGCTGT | -0.0412
2 | TAGTCCACTGACATACTCTGGT | 0.198
3 | TTGCTGACTAACACCAAGCTTT | -0.307
4 | TTTATTGTTACATTTGGCCTTA | 0.231
5 | TTCCTTTCTGTAAACATCTTGG | -0.486
6 | TTTCTGTAAACATCTTGGCTTC | -0.577
7 | TAGCTTTTTATTATTAACCATC | -1.43
8 | TAACACAAAACTCTACATCTTC | 0.104
9 | TTTATATACATCTCCATCTTTG | -1.01
10 | TTCTTCAGGAGTCTGCTCGTTA | 0.109
11 | TAGTTTGCTGACTAACACCAAG | -1.17
12 | TTTTAGATCATTAAGTCTCATA | -0.76

Biological target: LILRA4
Test: as above
Conditions: shRNA

Row | Sequence | sensor-assay potency score (higher = more potent)
13 | TTGTGTGCGCCGTAGCATCTGT | -0.739
14 | TCCTTGTACAGAGTGTATCTGA | -0.799
15 | TTTTCATAGCCGTAGCATCTGA | -1.2
16 | TAGGTTTTCTGCCTGCACCCGG | -0.532
17 | AATCTGACTTCTTTTGTGCTGG | 0.00913
18 | TTCTCTCCTGAGGTCACCGTGG | -1.07
19 | TAGCATCTGAATGTACCCCTGT | 0.139
20 | TCCTCAATCAGAGTGAACCTGC | -0.933
21 | TAGCCGTAGCATCTGAATGTAC | -0.777
22 | TTTGGGTAGGTTTTCTGCCTGC | -0.143
23 | TTGATCTCAGACGCAACGGGGG | -1.08
24 | TAATGGAGGAAGCATCTTCTAC | -1.03

Biological target: LILRB3
Test: as above
Conditions: shRNA

Row | Sequence | sensor-assay potency score (higher = more potent)
25 | TGCTGTGACGCTGACGTCGGAG | -0.552
26 | TATGCAGTCGGTACTCCTGGGC | -0.223
27 | TGACTGTCCAGCTCCACCCTGT | -0.563
28 | TTTATGCAGTCGGTACTCCTGG | -0.617
29 | TTTCTCTGGTCAGATGTCCTGT | -0.223
30 | TATTAGTCATCTTTGAGTCAGG | -0.452
31 | TTATGCAGTCGGTACTCCTGGG | -0.343
32 | TTCCGTCTAAGGGTCAAGCTGT | -0.222
33 | TTAGTCATCTTTGAGTCAGGTG | -0.0536
34 | TTGTTGAGAAGTCTGTTGCTTT | -0.0209
35 | TTGATTGTTGAGAAGTCTGTTG | -0.405
36 | TTGTGTGCACCGTAGCACCTGT | -0.532

Biological target: LIMK2
Test: as above
Conditions: shRNA

Row | Sequence | sensor-assay potency score (higher = more potent)
37 | TTCACTTGCACAGTGGTGGCGT | 0.835
38 | TACAGCACACCAATGAACTTGA | -0.145
39 | TCGTTGACAGTCCTGTACCATA | -1.6
40 | TACTTGATGGTGACCTTCCCTT | -0.173
